# Data from PubChem BioAssay (NCATS).
# Records with an inconclusive call do not appear. Values without a mark were called inactive. Active and inactive are the calls of the source. Calls follow the shape of the dose curve; as a rule, active = well fitted inhibition curve with a large enough effect; inconclusive = small, poorly fitted or top-dose-only effect; inactive = flat fitted curve, though single readings scatter.
# Legend:
# [1] = tested on: HEK293; experiment: Cytotoxic Profiling of Annotated Libraries Using Quantitative High-Throughput Screening (AID 1296008); conditions: Five cell lines viability, CellTiter-Glo ATP luminescence, 48-72 h; max response: hits give low values; also: potency is read from the fitted curve at half-maximal effect; as to max response: % is scaled to controls: 0 for no effect and ±100 for the full control effect
# Outline: (§1)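 Cytotoxicity was measured as CellTiter-Glo ATP luminescence, read after 10 min at room temperature. Compound treatment of the cells lasted 48 or 72 hr at 37 degrees Celsius in a qHTS format.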
# [2] = tested on: HaCat; experiment: as above; conditions: Five cell lines viability, CellTiter-Glo ATP luminescence, 48-72 h; max response: hits give low values
# Outline: as §1
# [3] = tested on: NIH3T3; experiment: as above; conditions: Five cell lines viability, CellTiter-Glo ATP luminescence, 48-72 h; max response: hits give low values
# Outline: as §1
# [4] = tested on: HACAT; experiment: qHTS assay to identify novel small-molecules to repurpose for Merkel cell carcinoma treatment (AID 1296009); conditions: MCC and control cell lines, CellTiter-Glo viability, 72 h; at 44.8 µM (top of the series) unless noted
# Outline: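 Cell viability, measured as CellTiter-Glo luminescence, was normalized between DMSO and no-cell wells. The cells had been exposed to 8- or 11-point compound dilutions for 72 hr at 37 degree celsius.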
# Also: nearly all actives have a fitted effect of over 60% in size.
structure (smiles),measurement,setting,value
Nc1nc(Nc2ccc3c(c2)CCC(N2CCCC2)CC3)nn1-c1cc2c(nn1)-c1ccccc1CCC2 (centres undefined),Potency,[1],8.2 µM (active)
N#CSc1cc(SC#N)c(N)nc1N,Potency,[1],3.1 µM (active)
same,max response,[2],-25%
CN(C)CC1CCn2c(c(C3=C(c4cn(C)c5ccccc45)C(=O)NC3=O)c3ccccc32)C1 (centres undefined),Potency,[1],8.2 µM (active)
same,Potency,[2],20.6 µM (active)
COc1cc2c(cc1OC)CN(C(=O)/C=C/c1c(-c3ccccc3)n(C)c3ncccc13)CC2,Potency,[1],7.31 µM (active)
CCC(C(C)O)n1ncn(-c2ccc(N3CCN(c4ccc(OCC5COC(Cn6cncn6)(c6ccc(F)cc6F)C5)cc4)CC3)cc2)c1=O (centres undefined),Potency,[1],5.8 µM (active)
CC(=O)N1CCN(CCOc2ccc(C3CCN(C4=Nn5c(nnc5C(F)(F)F)CC4)CC3)cc2)CC1,Potency,[1],9.2 µM (active)
same,max response,[2],-1.46%
C=C1C(=O)OC2/C=C(\COC(C)=O)CC/C=C(\C=O)CC(OC(=O)C(C)CC)C12 (centres undefined),Potency,[1],3.55 µM (active)
N#Cc1cnc2c(Cl)cc(NCc3cn(CCN4CCCCCC4)nn3)cc2c1Nc1ccc(F)c(Cl)c1,Potency,[1],18.4 µM (active)
Cn1ncc(Cl)c1-c1cc(C(=O)NC(CN)Cc2ccc(F)c(F)c2)oc1Cl (centres undefined),Potency,[1],0.231 µM (active)
CC(C)(C[C@@](O)(Cc1cc2ccncc2[nH]1)C(F)(F)F)c1cc(F)ccc1O,Potency,[1],11.6 µM (active)
same,max response,[2],-2.9%
C=C(C=O)[C@]1(O)C[C@@]2(C)C(=CC1=O)C=C[C@H](OC(=O)/C=C/C=C/[C@H](C)CC)[C@@H]2C,Potency,[1],3.99 µM (active)
N#CC(CCCN1CCC(O)(c2ccc(Cl)cc2)CC1)(c1ccccc1)c1ccccc1,max response,[1],-108%
C=C1C(=O)O[C@@H]2[C@H]1CC[C@H](C)C(CCC(=O)O)C2(C)O (some centres undefined),Potency,[1],23.1 µM (active)
CC1(C)CC[C@]23CO[C@@]4(CCC5[C@@]6(C)CC[C@H](O[C@@H]7OC[C@H](O[C@@H]8O[C@H](CO)[C@@H](O)[C@H](O)[C@H]8O[C@@H]8OC[C@@H](O)[C@H](O)[C@H]8O)[C@H](O)[C@H]7O[C@@H]7O[C@H](CO)[C@@H](O)[C@H](O)[C@H]7O)[C@@](C)(CO)C6CC[C@@]5(C)[C@]4(C)C[C@H]2O)[C@@H]3C1 (some centres undefined),Potency,[1],3.48 µM (active)
O=C(CN1C2=NCCN2c2ccccc21)c1ccc(-c2ccccc2)cc1,Potency,[1],18.4 µM (active)
same,Potency,[2],16.4 µM (active)
CN(C)CCN(Cc1ccccc1)C(=O)c1cc(-c2ccc(F)cc2)n2nc(C(C)(C)C)cc2n1,Potency,[1],14.6 µM (active)
same,max response,[2],-107%
CN(C)CCCn1cc(C2=C(c3c[nH]c4ccccc34)C(=O)NC2=O)c2ccccc21,Potency,[1],14.6 µM (active)
same,max response,[2],-0.893%
CC(C)C[C@H](C(=O)O)c1cc(-c2ccc(C(F)(F)F)cc2)cc(-c2ccc(C(F)(F)F)cc2)c1,Potency,[1],10.3 µM (active)
same,max response,[2],1.64%
NC(=O)c1cnc(N[C@@H]2CCCC[C@H]2N)nc1Nc1cccc(-n2nccn2)c1,Potency,[1],20.6 µM (active)
same,Potency,[2],18.4 µM (active)
CCN1CCN(Cc2ccc(C(=O)Nc3ccc(C)c(Oc4ccc5c(c4)CC(=O)N5)c3)cc2C(F)(F)F)CC1,Potency,[1],13 µM (active)
C=C1CC2OC(=O)C(COC)C2C(OC(=O)/C(C)=C\C)CC2(C)OC1=CC2=O (centres undefined),Potency,[1],4.53 µM (active)
same,max response,[2],-10.4%
Cc1cc(N2CCN(C(=O)Oc3ccc(-c4ccccc4)cn3)CC2)c2ccccc2n1,Potency,[1],8.2 µM (active)
Oc1cccc(C2NC(=S)Nc3cccc(F)c32)c1 (centres undefined),Potency,[1],5.8 µM (active)
same,Potency,[2],6.51 µM (active)
CC(C)(C)c1ccc(NC(=O)N2CCN(c3ncccc3Cl)CC2)cc1,Potency,[1],11.6 µM (active)
same,max response,[2],4.52%
COc1ccc2nc(-c3cc(OC)c(OC)c(OC)c3)cc(C(=O)NCC(=O)Nc3ccc(C(C)=O)cc3)c2c1,Potency,[1],7.31 µM (active)
same,max response,[2],-18%
C=C(C)C(=O)OC1CC(CO)CCC/C(CO)=C/C2OC(=O)C(=C)C21 (centres undefined),Potency,[1],7.18 µM (active)
same,max response,[2],1.02%
C=C1C(=O)OC2C(OC(=O)C=C(C)C)C(C)=C3C(=O)C=C(C)C3C(O)C12 (centres undefined),Potency,[1],6.4 µM (active)
COc1ccccc1S(=O)(=O)Nc1ccc2c(c1)CN(C)C(=O)N2,Potency,[1],6.51 µM (active)
same,max response,[2],2.92%
CCC(=C(c1ccc(OCCN2CCCC2)cc1)c1ccc(OCCN2CCCC2)cc1)c1ccccc1,Potency,[1],8.2 µM (active)
same,max response,[2],-11%
Oc1ccc(-c2cnc3ccc(NCc4ccco4)nn23)cc1,Potency,[1],20.6 µM (active)
same,Potency,[2],7.31 µM (active)
CN(c1ccc(NC(=O)Nc2ccccc2)cc1)S(=O)(=O)c1cnn(-c2ccc(F)cc2)c1,Potency,[1],16.4 µM (active)
same,max response,[2],-33.8%
CC(C)(C)c1ccc(-c2nc3c(N4CCN(Cc5ccc6nccnc6c5)CC4)cccc3[nH]2)cc1,Potency,[1],4.11 µM (active)
same,max response,[2],-27.9%
CC(C)NC(=O)COc1cccc(-c2nc(Nc3ccc4[nH]ncc4c3)c3ccccc3n2)c1,Potency,[1],5.8 µM (active)
same,max response,[2],-3.54%
COC1CCN(c2cccc(-c3cc(NC(C)=O)nc(-n4nc(C)cc4C)n3)n2)CC1,Potency,[1],9.2 µM (active)
same,max response,[2],-6.53%
C=CS(=O)(=O)NC1CCN(C(=O)CNc2cc(I)c(Cl)cc2OC)CC1,Potency,[1],8.2 µM (active)
Cc1ccc(C)c(-c2cc(C(F)(F)F)nn2-c2ccc(S(N)(=O)=O)cc2)c1,Potency,[1],5.17 µM (active)
same,max response,[2],3.66%
N#Cc1cc(CN2CCC(Nc3ncnc4sc(Cl)cc34)CC2)ccc1F,Potency,[1],14.6 µM (active)
O=C(NC1(c2ccccc2)CC1)c1c(CN2CCC(N3CCCCC3)CC2)c(-c2cccc(C(F)(F)F)c2)nc2cc(Br)ccc12,Potency,[1],14.6 µM (active)
O=C(Nc1cccc([N+](=O)[O-])c1)c1cccc(S(=O)(=O)N2CCCCCC2)c1,Potency,[1],6.51 µM (active)
same,max response,[2],-27.5%
C[C@@H]1COCCN1c1cc(=O)n2c(n1)N(Cc1cncc(Cl)c1)[C@H](C(F)(F)F)CC2,Potency,[1],4.17 µM (active)
same,max response,[2],-6.64%
COc1ccc(CCc2nc3c(C)c(-c4c(C)noc4C)c(C)cc3n2CCN2CCOCC2)cc1,Potency,[1],23.1 µM (active)
same,max response,[2],-20.3%
same,max response,[3],-12.8%
CCn1c(-c2nonc2N)nc2c(C#CC(C)(C)O)ncc(OCC3CCCNC3)c21 (centres undefined),Potency,[1],0.82 µM (active)
same,outcome,[2],inactive
same,outcome,[3],inactive
same,outcome,[4],inactive
Cc1nc2ccc(-n3ncc(C(=O)c4cc5ccccc5[nH]4)c3N)cc2[nH]1,Potency,[1],5.8 µM (active)
same,max response,[2],-16.7%
same,Potency,[3],9.2 µM (active)
C=C1C(=O)O[C@@H]2/C=C(\CO)CC/C=C(/C=O)C[C@@H](O)[C@@H]12,Potency,[1],8.2 µM (active)
same,Potency,[2],18.4 µM (active)
same,Potency,[3],16.4 µM (active)
OC(c1ccc(-c2ccc(CN3CCN(Cc4ccncc4)CC3)cc2)c(F)c1)(C(F)(F)F)C(F)(F)F,Potency,[1],5.17 µM (active)
same,max response,[2],-9.47%
same,max response,[3],-11.3%
Cc1cc2c(c(=O)o1)C=C1CC[C@H]([C@H](C)Cn3cnc(=N)c4[nH]cnc43)C[C@@H]1O2,Potency,[1],8.2 µM (active)
same,outcome,[2],inactive
same,max response,[3],-1.79%
same,outcome,[4],inactive
CC(=O)NC(C(=O)O[C@H]1CCC(C)(C)[C@@H]2CC=C3C(=O)OCC3(O)[C@@]12C)C(C)C (some centres undefined),max response,[1],-20.5%
same,max response,[2],3.16%
same,outcome,[3],inactive
COc1cc(OC)c(NC(=O)c2ccc(Cc3cc4c(cc3C)C(C)(C)CCC4(C)C)o2)c(OC)c1,Potency,[1],20.6 µM (active)
same,max response,[2],3.56%
same,max response,[3],4.87%
COc1cc2c(Nc3cc(F)c(Cl)c(Cl)c3)ncnc2cc1OCC1CCCN(C)CCC1,Potency,[1],8.2 µM (active)
same,Potency,[2],0.082 µM (active)
same,Potency,[3],5.17 µM (active)
O=C(Nc1ccc(CN2CCOCC2)cc1)c1ccc(-c2cccc(Cl)c2)o1,Potency,[1],9.2 µM (active)
same,max response,[2],-23.4%
same,max response,[3],1.97%
CC(=O)C1(C)CCC2C3C=C(C)C4=CC(=O)CCC4(C)C3CCC21C (centres undefined),Potency,[1],10.3 µM (active)
same,max response,[2],-54.8%
same,max response,[3],-16.2%
COC(=O)N1CC2(CC2)C[C@H](C(=O)NO)[C@H]1C(=O)N1CCN(c2ccccc2)CC1,Potency,[1],23.4 µM (active)
same,Potency,[2],26.3 µM (active)
same,outcome,[3],inactive
COc1cc(/C=C2\CCCN([C@@H](C)c3ccc(F)cc3)C2=O)ccc1-n1cnc(C)c1,Potency,[1],13 µM (active)
same,max response,[2],3.5%
same,max response,[3],-4.02%
COc1cc2c(cc1NS(=O)(=O)c1ccc(Br)cc1C)n(C)c(=O)n2C,Potency,[1],1.46 µM (active)
same,max response,[2],0.2%
same,max response,[3],1.72%
CC(C)S(=O)(=O)NC[C@@H]1CC(c2ccc(N3CCCC3)c(F)c2)=NO1,Potency,[1],14.6 µM (active)
same,max response,[2],-20.2%
same,max response,[3],-14.9%
COc1ccc(C#Cc2ccc(C(=O)N3CCC[C@@H](O)C3)c(F)c2)cc1,Potency,[1],13 µM (active)
same,max response,[2],-33.7%
Nc1nc(Cl)nc2c1ncn2C1OC(CO)C(O)C1F (centres undefined),Potency,[1],2.06 µM (active)
same,Potency,[2],1.46 µM (active)
same,Potency,[3],1.03 µM (active)
COc1cccc(-c2cn(-c3ccc(CCN4CCC(O)CC4)cc3)c3ncnc(N)c23)c1,Potency,[1],8.2 µM (active)
same,Potency,[2],5.17 µM (active)
same,Potency,[3],1.3 µM (active)
NC(=O)c1cnc(N[C@@H]2CCCC[C@@H]2N)nc1Nc1cccc(-n2nccn2)c1,Potency,[1],11.7 µM (active)
same,Potency,[2],13.2 µM (active)
same,Potency,[3],23.4 µM (active)
CNC1CN(c2ccc3c(=O)c(C(=O)O)cn(-c4nccs4)c3n2)CC1OC (centres undefined),Potency,[1],1.06 µM (active)
same,Potency,[2],1.68 µM (active)
same,Potency,[3],0.211 µM (active)
c1cc(NCCc2c[nH]c3ccccc23)cc(Nc2ccncc2)c1,max response,[1],-111%
same,outcome,[2],inactive
same,max response,[3],-50.3%
same,outcome,[4],inactive
